# Test results: paper PMC7862700, “An all-to-all approach to the identification of sequence-specific readers for epigenetic DNA modifications on cytosine”
# Columns and labels:
# Assay in all cases: DAPPL (digital affinity profiling via proximity ligation, sequencing); 10 mM Tris-HCl pH 7.5, 50 mM NaCl, 1 mM DTT, 4% glycerol, room temperature, 30 min; GST-TFs on glutathione beads, 16-mer random dsDNA library, 0.1% formaldehyde crosslink after washing; high values mean tight binding
# FEV = target: T1, FEV (Homo sapiens, UniProt Q99581 1-238); conditions: protein: recombinant; tags: N-terminal GST; dsDNA, one strand shown
# T1 sequence: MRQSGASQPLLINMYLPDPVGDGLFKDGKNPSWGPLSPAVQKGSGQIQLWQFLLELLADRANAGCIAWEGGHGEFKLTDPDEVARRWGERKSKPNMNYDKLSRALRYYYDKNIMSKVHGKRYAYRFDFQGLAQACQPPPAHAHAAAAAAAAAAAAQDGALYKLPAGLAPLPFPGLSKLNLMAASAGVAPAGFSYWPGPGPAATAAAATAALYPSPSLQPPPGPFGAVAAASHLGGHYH
# Summary of the method: (§1)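 Human transcription factors fused to GST were expressed in yeast, captured on glutathione beads, given DNA barcodes and pooled with a GST-only negative control. Pools were incubated with 200 nmole of a 16-mer random double-stranded DNA library in Tris/NaCl/DTT/glycerol buffer at room temperature for 30 min. They were then washed, crosslinked with 0.1% formaldehyde, proximity-ligated (BsaI/T4 ligase, 1 h, 37 °C), PCR-amplified and sequenced on an Illumina NextSeq500. Binding signal is each 6-mer's read frequency for a factor divided by its frequency for the GST control.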
# ETV5 = ETV5 (Homo sapiens, UniProt P41161 1-510); conditions: protein: recombinant; tags: N-terminal GST; dsDNA, one strand shown
# Chain of ETV5 (P41161 whole entry): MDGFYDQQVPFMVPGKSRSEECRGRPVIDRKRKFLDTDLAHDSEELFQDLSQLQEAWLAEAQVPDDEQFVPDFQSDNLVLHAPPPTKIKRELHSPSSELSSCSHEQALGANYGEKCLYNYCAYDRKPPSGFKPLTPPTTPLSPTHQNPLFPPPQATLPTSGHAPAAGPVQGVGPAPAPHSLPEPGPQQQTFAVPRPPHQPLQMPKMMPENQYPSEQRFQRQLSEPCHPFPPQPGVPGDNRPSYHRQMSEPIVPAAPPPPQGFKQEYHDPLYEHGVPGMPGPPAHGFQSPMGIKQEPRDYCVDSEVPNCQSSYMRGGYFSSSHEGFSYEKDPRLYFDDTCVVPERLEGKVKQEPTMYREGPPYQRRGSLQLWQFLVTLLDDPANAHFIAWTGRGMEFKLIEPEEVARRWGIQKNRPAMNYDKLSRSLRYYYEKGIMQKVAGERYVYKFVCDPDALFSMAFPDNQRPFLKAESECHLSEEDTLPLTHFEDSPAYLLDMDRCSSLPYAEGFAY
# Summary of the method: as §1
# HSF1 = HSF1 (Homo sapiens, UniProt Q00613 1-529); conditions: protein: recombinant; tags: N-terminal GST; chain copies: 3; dsDNA, one strand shown
# Chain of HSF1 (Q00613 whole entry): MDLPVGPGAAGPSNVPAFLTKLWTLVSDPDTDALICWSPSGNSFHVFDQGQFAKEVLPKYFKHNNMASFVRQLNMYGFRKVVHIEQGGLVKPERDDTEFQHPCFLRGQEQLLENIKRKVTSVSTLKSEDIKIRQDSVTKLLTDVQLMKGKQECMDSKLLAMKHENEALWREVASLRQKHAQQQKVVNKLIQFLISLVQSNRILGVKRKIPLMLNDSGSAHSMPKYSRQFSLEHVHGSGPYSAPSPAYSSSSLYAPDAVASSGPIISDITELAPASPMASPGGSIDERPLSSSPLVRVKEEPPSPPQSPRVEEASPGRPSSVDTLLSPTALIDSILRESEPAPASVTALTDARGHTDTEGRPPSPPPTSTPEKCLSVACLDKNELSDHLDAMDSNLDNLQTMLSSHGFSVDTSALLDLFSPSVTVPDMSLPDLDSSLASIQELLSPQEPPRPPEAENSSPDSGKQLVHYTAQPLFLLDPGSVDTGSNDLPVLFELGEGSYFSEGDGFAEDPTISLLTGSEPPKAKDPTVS
# Summary of the method: as §1
# SPIC = target: T2, SPIC (Homo sapiens, UniProt Q8N5J4 1-248); conditions: protein: recombinant; tags: N-terminal GST; dsDNA, one strand shown
# T2 sequence: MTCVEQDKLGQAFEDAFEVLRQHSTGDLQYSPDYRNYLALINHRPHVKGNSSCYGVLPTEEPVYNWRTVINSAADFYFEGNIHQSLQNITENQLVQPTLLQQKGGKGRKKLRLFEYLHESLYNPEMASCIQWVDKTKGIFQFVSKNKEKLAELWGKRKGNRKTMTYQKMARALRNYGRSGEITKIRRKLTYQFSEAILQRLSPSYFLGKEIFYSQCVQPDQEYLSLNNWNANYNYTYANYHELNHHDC
# Summary of the method: as §1
# ELF4 = ELF4 (Homo sapiens, UniProt Q99607 1-663); conditions: protein: recombinant; tags: N-terminal GST; dsDNA, one strand shown
# Chain of ELF4 (Q99607 whole entry): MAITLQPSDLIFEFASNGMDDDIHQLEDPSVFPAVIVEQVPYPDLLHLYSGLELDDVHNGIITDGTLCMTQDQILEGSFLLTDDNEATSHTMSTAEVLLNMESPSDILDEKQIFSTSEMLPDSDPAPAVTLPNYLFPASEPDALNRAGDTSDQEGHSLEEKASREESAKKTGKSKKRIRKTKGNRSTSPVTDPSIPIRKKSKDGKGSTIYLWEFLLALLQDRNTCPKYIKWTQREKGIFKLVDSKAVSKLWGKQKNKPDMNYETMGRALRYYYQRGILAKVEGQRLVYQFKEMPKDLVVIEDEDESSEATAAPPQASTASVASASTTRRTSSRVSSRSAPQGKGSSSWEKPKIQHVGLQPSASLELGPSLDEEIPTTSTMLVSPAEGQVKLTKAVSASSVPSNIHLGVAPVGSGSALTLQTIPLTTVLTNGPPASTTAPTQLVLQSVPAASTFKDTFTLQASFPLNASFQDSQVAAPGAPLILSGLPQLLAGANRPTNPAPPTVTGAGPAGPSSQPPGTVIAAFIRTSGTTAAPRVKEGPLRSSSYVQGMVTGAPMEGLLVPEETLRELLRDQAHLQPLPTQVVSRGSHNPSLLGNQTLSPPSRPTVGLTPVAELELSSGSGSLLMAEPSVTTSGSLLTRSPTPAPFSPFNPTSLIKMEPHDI
# Summary of the method: as §1
# ELK4 = target: T3, ELK4 (Homo sapiens, UniProt P28324-2 1-405); conditions: protein: recombinant; tags: N-terminal GST; dsDNA, one strand shown
# T3 sequence: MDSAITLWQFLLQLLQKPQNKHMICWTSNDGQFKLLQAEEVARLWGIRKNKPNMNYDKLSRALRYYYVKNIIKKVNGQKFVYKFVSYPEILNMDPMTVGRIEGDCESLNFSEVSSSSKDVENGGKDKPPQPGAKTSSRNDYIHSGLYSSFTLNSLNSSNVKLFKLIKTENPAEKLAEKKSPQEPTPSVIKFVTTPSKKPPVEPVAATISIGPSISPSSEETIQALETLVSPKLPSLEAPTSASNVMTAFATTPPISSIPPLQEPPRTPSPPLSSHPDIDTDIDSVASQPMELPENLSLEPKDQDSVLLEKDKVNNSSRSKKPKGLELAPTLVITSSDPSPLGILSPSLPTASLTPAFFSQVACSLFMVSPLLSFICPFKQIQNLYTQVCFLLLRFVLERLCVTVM
# Summary of the method: as §1
# ETV2 = target: T4, ETV2 (Homo sapiens, UniProt O00321 1-342); conditions: protein: recombinant; tags: N-terminal GST; dsDNA, one strand shown
# T4 sequence: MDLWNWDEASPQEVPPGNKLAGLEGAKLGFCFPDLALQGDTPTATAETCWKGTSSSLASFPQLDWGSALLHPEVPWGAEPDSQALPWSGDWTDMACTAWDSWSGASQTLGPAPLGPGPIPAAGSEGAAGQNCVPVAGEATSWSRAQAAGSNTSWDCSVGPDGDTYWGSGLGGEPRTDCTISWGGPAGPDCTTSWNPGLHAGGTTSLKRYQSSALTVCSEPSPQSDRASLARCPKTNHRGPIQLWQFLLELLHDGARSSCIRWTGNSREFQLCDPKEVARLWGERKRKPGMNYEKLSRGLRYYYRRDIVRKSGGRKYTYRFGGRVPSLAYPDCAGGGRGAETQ
# Summary of the method: as §1
# ELF3 = target: T5, ELF3 (Homo sapiens, UniProt P78545 1-371); conditions: protein: recombinant; tags: N-terminal GST; dsDNA, one strand shown
# T5 sequence: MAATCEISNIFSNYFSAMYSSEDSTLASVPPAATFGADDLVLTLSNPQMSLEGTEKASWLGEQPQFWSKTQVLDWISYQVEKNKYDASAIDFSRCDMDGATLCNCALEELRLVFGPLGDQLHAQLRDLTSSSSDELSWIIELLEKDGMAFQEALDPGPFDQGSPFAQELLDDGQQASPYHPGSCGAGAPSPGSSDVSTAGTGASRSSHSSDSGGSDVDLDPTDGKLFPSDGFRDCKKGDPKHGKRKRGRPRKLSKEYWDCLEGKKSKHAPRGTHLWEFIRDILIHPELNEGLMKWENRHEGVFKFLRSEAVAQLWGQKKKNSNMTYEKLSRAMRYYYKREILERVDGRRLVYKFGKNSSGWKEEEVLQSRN
# Summary of the method: as §1
# CRX = CRX (Homo sapiens, UniProt O43186 1-299); conditions: protein: recombinant; tags: N-terminal GST; dsDNA, one strand shown
# Chain of CRX (O43186 whole entry): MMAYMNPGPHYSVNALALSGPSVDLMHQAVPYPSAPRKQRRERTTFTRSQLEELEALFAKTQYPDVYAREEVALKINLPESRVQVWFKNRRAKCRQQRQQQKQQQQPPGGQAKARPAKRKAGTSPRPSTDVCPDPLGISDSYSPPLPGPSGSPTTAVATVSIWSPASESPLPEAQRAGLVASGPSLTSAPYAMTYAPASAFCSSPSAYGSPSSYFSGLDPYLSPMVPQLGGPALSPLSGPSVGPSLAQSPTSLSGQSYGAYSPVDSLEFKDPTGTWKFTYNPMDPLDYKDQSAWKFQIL
# Summary of the method: as §1
# ETV1 = ETV1 (Homo sapiens, UniProt P50549 1-477); conditions: protein: recombinant; tags: N-terminal GST; dsDNA, one strand shown
# Chain of ETV1 (P50549 whole entry): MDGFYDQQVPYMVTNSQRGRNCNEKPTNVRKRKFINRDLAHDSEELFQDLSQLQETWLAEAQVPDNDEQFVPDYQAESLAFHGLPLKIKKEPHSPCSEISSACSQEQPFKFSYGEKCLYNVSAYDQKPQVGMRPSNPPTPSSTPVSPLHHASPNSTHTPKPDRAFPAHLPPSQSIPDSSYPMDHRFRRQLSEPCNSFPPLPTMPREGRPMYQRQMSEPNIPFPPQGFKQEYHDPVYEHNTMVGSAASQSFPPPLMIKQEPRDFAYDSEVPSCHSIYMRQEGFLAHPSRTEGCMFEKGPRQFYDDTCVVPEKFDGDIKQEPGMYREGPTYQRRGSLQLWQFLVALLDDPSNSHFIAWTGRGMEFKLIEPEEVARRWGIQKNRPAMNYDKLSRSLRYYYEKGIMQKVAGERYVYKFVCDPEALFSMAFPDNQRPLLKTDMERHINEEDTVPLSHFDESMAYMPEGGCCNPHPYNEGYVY
# Summary of the method: as §1
# ERF = target: T6, ERF (Homo sapiens, UniProt P50548 1-548); conditions: protein: recombinant; tags: N-terminal GST; dsDNA, one strand shown
# T6 sequence: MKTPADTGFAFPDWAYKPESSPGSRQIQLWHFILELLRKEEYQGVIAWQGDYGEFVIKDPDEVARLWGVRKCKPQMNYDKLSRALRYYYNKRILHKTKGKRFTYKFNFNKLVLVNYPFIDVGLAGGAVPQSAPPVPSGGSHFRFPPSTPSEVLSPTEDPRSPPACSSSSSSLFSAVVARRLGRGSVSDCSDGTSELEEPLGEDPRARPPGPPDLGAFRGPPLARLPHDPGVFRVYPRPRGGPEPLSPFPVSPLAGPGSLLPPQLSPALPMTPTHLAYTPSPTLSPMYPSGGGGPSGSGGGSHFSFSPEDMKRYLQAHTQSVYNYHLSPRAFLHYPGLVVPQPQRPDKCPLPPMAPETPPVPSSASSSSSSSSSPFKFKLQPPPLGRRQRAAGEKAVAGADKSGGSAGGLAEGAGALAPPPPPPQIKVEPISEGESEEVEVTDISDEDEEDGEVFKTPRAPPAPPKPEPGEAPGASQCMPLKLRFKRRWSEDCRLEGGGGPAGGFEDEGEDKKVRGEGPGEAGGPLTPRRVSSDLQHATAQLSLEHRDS
# Summary of the method: as §1
# ETV3L = target: T7, ETV3L (Homo sapiens, UniProt Q6ZN32 1-361); conditions: protein: recombinant; tags: N-terminal GST; dsDNA, one strand shown
# T7 sequence: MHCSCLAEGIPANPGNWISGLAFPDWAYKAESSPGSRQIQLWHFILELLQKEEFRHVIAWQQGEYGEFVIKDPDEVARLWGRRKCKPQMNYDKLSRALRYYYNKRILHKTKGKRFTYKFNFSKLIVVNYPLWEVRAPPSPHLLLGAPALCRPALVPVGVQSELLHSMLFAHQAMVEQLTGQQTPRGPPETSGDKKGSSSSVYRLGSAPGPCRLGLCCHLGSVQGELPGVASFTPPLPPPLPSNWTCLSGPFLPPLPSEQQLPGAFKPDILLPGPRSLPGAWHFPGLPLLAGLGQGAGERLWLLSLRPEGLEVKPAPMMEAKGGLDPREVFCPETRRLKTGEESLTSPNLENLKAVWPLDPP
# Summary of the method: as §1
# ETS2 = target: T8, ETS2 (Homo sapiens, UniProt P15036 1-469); conditions: protein: recombinant; tags: N-terminal GST; dsDNA, one strand shown
# T8 sequence: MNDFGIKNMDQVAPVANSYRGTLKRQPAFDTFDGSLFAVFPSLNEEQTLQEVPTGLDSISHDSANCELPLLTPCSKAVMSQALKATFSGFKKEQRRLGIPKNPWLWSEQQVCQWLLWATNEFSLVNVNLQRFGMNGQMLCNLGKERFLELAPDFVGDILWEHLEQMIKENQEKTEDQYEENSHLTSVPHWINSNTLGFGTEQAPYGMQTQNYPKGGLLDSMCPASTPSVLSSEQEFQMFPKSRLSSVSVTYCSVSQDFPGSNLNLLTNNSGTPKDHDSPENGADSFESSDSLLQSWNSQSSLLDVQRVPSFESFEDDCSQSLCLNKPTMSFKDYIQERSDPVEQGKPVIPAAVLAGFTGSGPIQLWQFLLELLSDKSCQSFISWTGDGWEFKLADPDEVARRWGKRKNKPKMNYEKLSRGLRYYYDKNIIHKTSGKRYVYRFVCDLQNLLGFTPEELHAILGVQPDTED
# Summary of the method: as §1
# SPDEF = target: T9, SPDEF (Homo sapiens, UniProt O95238 1-335); conditions: protein: recombinant; tags: N-terminal GST; dsDNA, one strand shown
# T9 sequence: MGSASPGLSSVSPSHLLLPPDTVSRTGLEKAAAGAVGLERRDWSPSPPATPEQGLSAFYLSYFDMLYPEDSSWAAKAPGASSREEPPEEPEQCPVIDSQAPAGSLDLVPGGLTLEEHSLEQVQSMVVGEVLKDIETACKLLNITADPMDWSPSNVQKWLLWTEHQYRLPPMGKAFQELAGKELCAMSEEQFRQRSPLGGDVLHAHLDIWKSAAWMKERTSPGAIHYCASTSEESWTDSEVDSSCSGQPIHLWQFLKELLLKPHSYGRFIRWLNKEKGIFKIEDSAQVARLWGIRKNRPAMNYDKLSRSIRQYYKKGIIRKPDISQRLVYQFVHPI
# Summary of the method: as §1
# ETV7 = target: T10, ETV7 (Homo sapiens, UniProt Q9Y603 1-341); conditions: protein: recombinant; tags: N-terminal GST; dsDNA, one strand shown
# T10 sequence: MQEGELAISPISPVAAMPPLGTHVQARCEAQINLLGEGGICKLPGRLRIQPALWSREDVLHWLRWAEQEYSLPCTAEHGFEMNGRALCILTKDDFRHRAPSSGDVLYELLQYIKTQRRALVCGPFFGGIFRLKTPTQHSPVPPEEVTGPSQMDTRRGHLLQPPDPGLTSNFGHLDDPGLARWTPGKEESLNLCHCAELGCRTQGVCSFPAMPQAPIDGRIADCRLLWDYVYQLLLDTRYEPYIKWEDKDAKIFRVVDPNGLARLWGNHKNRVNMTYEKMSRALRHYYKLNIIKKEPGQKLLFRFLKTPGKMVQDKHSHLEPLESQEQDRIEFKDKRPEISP
# Summary of the method: as §1
# ELF5 = target: T11, ELF5 (Homo sapiens, UniProt Q9UKW6-2 1-255); conditions: protein: recombinant; tags: N-terminal GST; dsDNA, one strand shown
# T11 sequence: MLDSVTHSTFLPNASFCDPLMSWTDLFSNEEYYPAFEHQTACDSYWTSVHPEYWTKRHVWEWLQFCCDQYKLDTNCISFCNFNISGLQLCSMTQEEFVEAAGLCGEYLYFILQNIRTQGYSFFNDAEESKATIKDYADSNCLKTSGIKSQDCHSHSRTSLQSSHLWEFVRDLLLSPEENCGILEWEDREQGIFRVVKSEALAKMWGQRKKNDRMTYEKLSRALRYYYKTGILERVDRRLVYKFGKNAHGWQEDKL
# Summary of the method: as §1
# ETV3 = target: T12, ETV3 (Homo sapiens, UniProt P41162-2 1-143); conditions: protein: recombinant; tags: N-terminal GST; dsDNA, one strand shown
# T12 sequence: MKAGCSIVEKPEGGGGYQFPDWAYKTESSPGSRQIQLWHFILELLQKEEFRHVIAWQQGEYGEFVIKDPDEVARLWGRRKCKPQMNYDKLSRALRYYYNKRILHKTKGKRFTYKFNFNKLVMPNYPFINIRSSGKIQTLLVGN
# Summary of the method: as §1
# ETV6 = ETV6 (Homo sapiens, UniProt P41212 1-452); conditions: protein: recombinant; tags: N-terminal GST; dsDNA, one strand shown
# Chain of ETV6 (P41212 whole entry): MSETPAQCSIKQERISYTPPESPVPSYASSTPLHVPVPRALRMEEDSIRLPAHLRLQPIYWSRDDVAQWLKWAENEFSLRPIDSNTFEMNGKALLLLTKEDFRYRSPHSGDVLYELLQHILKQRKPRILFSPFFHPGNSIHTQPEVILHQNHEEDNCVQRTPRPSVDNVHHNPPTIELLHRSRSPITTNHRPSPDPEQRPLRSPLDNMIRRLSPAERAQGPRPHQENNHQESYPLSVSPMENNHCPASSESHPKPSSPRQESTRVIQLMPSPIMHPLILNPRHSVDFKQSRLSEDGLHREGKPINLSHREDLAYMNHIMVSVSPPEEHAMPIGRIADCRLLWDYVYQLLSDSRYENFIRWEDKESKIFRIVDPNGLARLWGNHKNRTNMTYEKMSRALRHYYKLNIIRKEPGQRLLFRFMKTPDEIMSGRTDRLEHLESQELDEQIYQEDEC
# Summary of the method: as §1
sequence,measurement,setting,value
TTCCGC,binding signal,FEV,"3.1 fold enrichment (6-mer frequency, TF over GST control)"
same,binding signal,ETV5,"3.42 fold enrichment (6-mer frequency, TF over GST control)"
same,binding signal,HSF1,"1.34 fold enrichment (6-mer frequency, TF over GST control)"
same,binding signal,SPIC,"3.62 fold enrichment (6-mer frequency, TF over GST control)"
same,binding signal,ELF4,"2.82 fold enrichment (6-mer frequency, TF over GST control)"
same,binding signal,ELK4,"2.57 fold enrichment (6-mer frequency, TF over GST control)"
same,binding signal,ETV2,"2.79 fold enrichment (6-mer frequency, TF over GST control)"
same,binding signal,ELF3,"3.06 fold enrichment (6-mer frequency, TF over GST control)"
same,binding signal,CRX,"1.26 fold enrichment (6-mer frequency, TF over GST control)"
same,binding signal,ETV1,"3.17 fold enrichment (6-mer frequency, TF over GST control)"
same,binding signal,ERF,"2.75 fold enrichment (6-mer frequency, TF over GST control)"
same,binding signal,ETV3L,"2.9 fold enrichment (6-mer frequency, TF over GST control)"
same,binding signal,ETS2,"3.21 fold enrichment (6-mer frequency, TF over GST control)"
same,binding signal,SPDEF,"2.77 fold enrichment (6-mer frequency, TF over GST control)"
same,binding signal,ETV7,"3.02 fold enrichment (6-mer frequency, TF over GST control)"
same,binding signal,ELF5,"4.41 fold enrichment (6-mer frequency, TF over GST control)"
same,binding signal,ETV3,"3.37 fold enrichment (6-mer frequency, TF over GST control)"
same,binding signal,ETV6,"3.62 fold enrichment (6-mer frequency, TF over GST control)"
